Assay results as given in PubChem BioAssay AID463173 (ICCB-Longwood Screening Facility, Harvard Medical School, 2010).
About 1,700 (3.3%) of roughly 52,000 compounds were called active. For the sample, actives were picked, then their nearest neighbours and some compounds at random. Values without a mark were called inactive. No stated cut-off is given here; in the data, active means survival mostly below about 52% (no sharp cut-off); inactive means mostly above about 56%.

Tested on: Wild type
Experiment: S. aureus survival, RN4220 and DeltatarO strains – OD600, teichoic acid synthesis inhibitors, primary screen (AID 463173)
Conditions: S. aureus RN4220 wild type/DeltatarO growth, OD600, 18 h, active compounds read low, screened at 18.75 µg/mL (by protocol)

Structure (SMILES)	survival
Cc1ccccc1CCNC(=O)c1cc2cc(S(=O)(=O)N3CCCCC3)ccc2n1C	-3% (active)
COCCNC(=O)c1cnn(-c2cccc(C)c2)c1-n1cccc1	99%
CC(C)(C)OC(=O)N1CCC(c2c(C(=O)N3CCN(C(=O)c4ccco4)CC3)cnn2-c2cccc(Cl)c2)CC1	95%
O=C1NCN(c2ccccc2)C12CCN(c1nnnn1-c1ccccc1)CC2	102%
CCN(Cc1ccccc1)C(=O)c1cc2c(s1)-c1c(C)cccc1OC2	71%
CCCCN(C)C(=O)CSc1nc2ccccc2nc1Cc1ccc(C)cc1	0% (active)
O=C(NCC(c1ccco1)S(=O)(=O)c1cccs1)c1ccccc1F (stereo not drawn)	80%
CCOc1ccc(N2CC(c3nc4ccccc4n3CCC3CCCCC3)CC2=O)cc1 (stereo not drawn)	29%
CC(C)OCCCNC(=O)C(=O)Nc1c2c(nn1-c1ccccc1)CS(=O)(=O)C2	-6% (active)
COc1ccc(Cn2c(SCC(=O)Nc3ccc(OC)cc3)nc3ccccc32)cc1	85%
Cc1ccc(NC(=O)c2c(NC(=O)Cc3ccccc3)sc3c2CCCC3)cc1	49%
O=C(CSc1nc2c([nH]c3ccccc32)c(=O)n1-c1ccc(F)cc1)NCc1ccc(F)cc1	73%
Cc1ccc(CNC(=O)c2cc(C3CC3)nc3c2c(C)nn3-c2cccc(Cl)c2C)cc1	94%
Cc1cc(C)c(NC(=O)c2sc3nc(C)cc(C)c3c2N)c(C)c1	73%
COc1ccc(OC(C)C(=O)NCc2nc(-c3cccc(C)c3)no2)cc1 (stereo not drawn)	87%
CC1CCN(S(=O)(=O)c2ccc3nc(N4CCN(c5ccc(F)cc5)CC4)ccc3c2)CC1	92%
N#Cc1ccc(OC(=O)c2cc(-c3ccc4c(c3)OCCO4)on2)cc1	117%
Cc1ccc(NC(=O)c2cc(S(=O)(=O)NC3CCCCC3)ccc2F)cc1Cl	-6% (active)
Cc1ccc2nc(Cl)c3cc(C(=O)NC4CCCCCC4)sc3c2c1	119%
COc1ccc(CNC(=O)c2cnc3cc(C)ccn3c2=O)cc1	85%
CCCCN(Cc1ccco1)C(=O)c1cc2c(s1)-c1c(C)cccc1OC2	13% (active)
O=C(NCCCN1CCN(c2ccccc2)CC1)c1cc2c(s1)-c1ccccc1OC2	69%

Structure (SMILES)	survival
CCOC(=O)c1cccc(NC(=O)CCn2nc(C)c3c(C)n(-c4ccccc4)nc3c2=O)c1	73%
CCN(CC)CCN(C(=O)c1ccco1)c1nc2ccc(Cl)cc2s1	87%
O=C(COCc1cc(-c2cccs2)on1)N1CCN(c2ccc(F)cc2)CC1	73%
CCOCCc1nn2c(=O)cc(COC(=O)c3ccccc3OC)nc2s1	78%
COC(=O)c1ccc(NC(=O)CC2C(=O)N(c3ccccc3)C(=O)N2Cc2ccc(F)cc2)cc1 (stereo not drawn)	14% (active)
COc1ccc(CNC(=O)C2CCN(c3nc4ccccc4[nH]3)CC2)cc1OC	47%
Cc1cccc(CNC(=O)c2cnc3sc(N4CCOCC4)nn3c2=O)c1	119%
CCC1CCCCN1C(=O)COc1ccc(F)cc1 (stereo not drawn)	113%
Cc1ccc(-n2ncc(C(=O)NCc3ccco3)c2C2CCN(C(=O)OC(C)(C)C)CC2)cc1C	72%
Cc1ccc(Sc2c(C)nn(-c3ccccc3)c2OC(=O)CC(C)C)cc1	45%
CS(=O)(=O)c1ccc(-c2nn[nH]n2)cc1	103%
O=C(CSc1nnc(-c2cccc(F)c2)o1)N1c2ccccc2Sc2ccccc21	103%
O=C(NCc1ccccc1)c1cc(Sc2cccc(Cl)c2)nc2ccccc12	78%
COCCCN1C(=O)c2[nH]nc(-c3cc(C)ccc3O)c2C1c1ccc(F)cc1 (stereo not drawn)	92%
Cc1c(CCC(=O)N2CCCCC2)c(=O)oc2cc3occ(C(C)(C)C)c3cc12	74%
Cc1cc(C)n(-c2nc3cc(Cl)ccc3nc2Nc2ccc(C)c(F)c2)n1	86%
Cc1nn2c(C)c(C(=O)NCC(C)c3ccccc3)cnc2c1-c1ccccc1 (stereo not drawn)	75%
COc1nnc(-c2ccc(N3CCCCC3)c(NC(=O)c3ccccc3Cl)c2)c2ccccc12	-7% (active)
CCN(C(=O)Cn1c(C(=O)OC)cc2sccc21)c1cccc(C)c1	73%
CC(C)OCCCNC(=O)Cn1ccc2cc(S(=O)(=O)N3CCCCCC3)ccc21	124%
CCn1c2ccccc2c2cc(NC(=O)COc3cc(C)ccc3C)ccc21	18%
COc1ccc(C(C)=O)cc1CSc1nc(NCc2ccccc2)c2ccccc2n1	85%

Structure (SMILES)	survival
COc1ccccc1NC(=O)CCn1cnc2ccccc2c1=O	76%
CCN(C(=O)CCc1nc(-c2ccc(C)cc2)no1)c1cccc(Cl)c1	-1% (active)
COc1ccccc1NC(=O)c1c(C)cc(C)nc1SCC(=O)Nc1ccc(C)c(C)c1	81%
Cc1ccc(NS(=O)(=O)c2ccc3nc(-c4ccccc4)[nH]c3c2)cc1Cl	1% (active)
Cc1ccc(S(=O)(=O)Nc2cccc(-c3ccc(N4CCCCC4)nn3)c2)s1	64%
COC(=O)c1ccc(Cn2nnc3sc4c(c3c2=O)CCC(C)C4)cc1 (stereo not drawn)	75%
O=C(CCN1CCOCC1)N1N=C(c2ccccc2)CC1c1ccco1 (stereo not drawn)	104%
Cc1ccc2c(c1)-c1ncc(C(=O)c3cc(Br)ccc3O)cc1CO2	56%
OCc1nc2ccccc2n1Cc1c(F)cccc1Cl	98%
CCOc1cc(C(=O)NCCc2csc3nc(-c4ccccc4F)nn23)cc(OCC)c1OCC	87%
Cc1ccc(C)c(S(=O)(=O)c2cn(C)c3cc(F)c(F)cc3c2=O)c1	81%
CCCCN(C)CCNC(=O)c1cc(-c2ccc(Cl)s2)nc2ccccc12	82%
Cc1ccc(O)c(NC(=O)COCc2cc(-c3ccco3)on2)c1	87%
CCn1c(C(=O)N2CCC(C(=O)N3CCN(c4ccc(OC)cc4)CC3)CC2)cc2sccc21	62%
COc1ccc(-c2nc(CSCC(=O)N3CCN(c4cccc(C)c4C)CC3)c(C)o2)cc1OC	22%
Cc1cccn2c(=O)c3cc(C(=O)NCC(C)C)sc3nc12	80%
C/C=C/C(=O)N1CCCC(c2nc(-c3cccc(OC)c3)no2)C1 (stereo not drawn)	95%
Cc1ccc(CCNC(=O)c2oc(=O)c3ccccc3c2-c2ccc(C)cc2)cc1	17%
COC(=O)c1ccc(NC(=O)Cn2nc(C(=O)Nc3ccc(C)cc3)ccc2=O)cc1	85%
CCc1ccc(-n2c(=O)c3c(C)c(C(=O)N(C)C)sc3n(Cc3cccc(C)c3)c2=O)cc1	80%
CC(C)OCCCn1c(=O)c2ccccc2n2c(-c3ccccc3F)nnc12	88%
Cc1ccc(CNC(=O)c2c[nH]n3c(=O)c(Cc4ccc(Cl)cc4)c(C)nc23)cc1	-14% (active)

Structure (SMILES)	survival
O=C(CSc1nnnn1Cc1ccccc1)Nc1ccccc1	114%
Cc1csc2nc(COC(=O)c3ccc(F)cc3)cc(=O)n12	81%
CCOc1cc(CNC(=O)C(NS(=O)(=O)c2cccs2)C(C)C)cc(OCC)c1OCC (stereo not drawn)	65%
CNC(=O)C1CCN(S(=O)(=O)c2ccccc2)CC1	109%
Cc1ccc(N2CC(NC(=O)c3ccc(S(=O)(=O)N4CCOCC4)cc3)CC2=O)cc1 (stereo not drawn)	47%
CCOc1ccc(OCC)c(NC(=O)c2cc(CN3CCOCC3)on2)c1	72%
Cc1nc(-c2ccccc2)sc1-c1ccc(SCC(=O)Nc2ccc(F)cc2F)nn1	30%
CCc1cccc(NC(=O)CSc2ncc3c(n2)-c2ccc(Cl)cc2N(Cc2ccccc2)S3(=O)=O)c1	101%
N#C/C(=C\c1cc(Br)c(O)c(Br)c1)c1nc2ccccc2c(=O)[nH]1	94%
Cc1cccc(-c2nc(CN3CCCC(C(=O)NCCc4ccc(Cl)cc4)C3)c(C)o2)c1 (stereo not drawn)	29%
Cc1ccc(CN2CCC(CNc3ncnc4onc(-c5ccc(F)cc5)c34)CC2)cc1	-4% (active)
Cc1nn2c(=O)cc(COC(=O)Cc3ccccc3)nc2s1	80%
Cc1cccc(N2CCN(c3ncnc4c3cnn4-c3ccc(Cl)cc3)CC2C)c1 (stereo not drawn)	83%
CC1CCCCN1C(=O)CSc1nc(C2CC2)nc2ccccc12 (stereo not drawn)	110%
CCc1nn2c(=O)cc(COC(=O)c3cccc(NC(=O)c4ccccc4C)c3)nc2s1	91%
O=C(CCn1cnc2ccccc2c1=O)NCc1ccccc1Cl	98%
Cc1ccc(-n2ncc3c(NCC(C)C)ncnc32)c(C)c1	10% (active)
O=S(=O)(Nc1nc2n(n1)C(c1ccc(F)cc1)C=C(c1ccccc1)N2)c1ccccc1 (stereo not drawn)	74%
Cc1nc(SCc2cccc(Cl)c2)nc2c1CCCC2	-8% (active)
COc1cccc(-n2c(C)nc3c(cnn3-c3ccc(C)c(C)c3)c2=O)c1	54%
Cc1ccccc1Cn1nnc2sc3c(c2c1=O)CCCC3	0% (active)
CCc1c(C)nc2nc(-c3ccccc3)nn2c1NCc1ccc(C)cc1	-1% (active)
